NOMO-1 viab: STK33 inhibitor candidate reducing NOMO-1 cell viability | NOMO-1 AML viability, CellTiter-Glo luminescence, 72 h | inhibition, % (concentration not given with the values) | 37,000 tested, 7.5% active | AID 2330; in the data active = inhibition above about 80%; inconclusive = no clear call, values can overlap the other calls
MITF inh: MITF inhibition; TRPM1 promoter luciferase, luminescence, 24 h; inhibition, % (concentration not given with the values); 37,000 tested, 0.28% active; AID 2240; in the data active = inhibition above about 85%; inconclusive = no clear call, values can overlap the other calls; inactive = below about 68%;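 note: human melanocyte line stably carrying TRPM1 promoter luciferase reporter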
Hedgehog inh: Sonic Hedgehog pathway inhibition. Shh-LIGHT2 Gli-luciferase reporter, 30 h. inhibition, % (no concentration beside the values). 22,000 tested, 2.1% active. AID 2313;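 active = mean inhibition across valid replicates above about 65%, limit read from the data; inconclusive = mean under the limit, yet half or more replicates past it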;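 note: pathway switched on by Shh-conditioned medium diluted 1 in 25 in low serum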
The depositor's hits bear a star; u = inconclusive; x = no result shown. The list is not random: actives were taken first. Their share in the collection is about 7.8%.

SMILES	NOMO-1 viab	MITF inh	Hedgehog inh
O=C(NC(=S)NCc1cccnc1)c1ccc(-c2cccc(Cl)c2Cl)o1	13	-36	x
CC(=O)Nc1cccc(-c2nn3c(C)nnc3s2)c1	25	-20	35
C[C@@H]1CN([C@@H](C)CO)C(=O)c2cc(NC(=O)Nc3ccc(F)cc3)ccc2O[C@H]1CN(C)Cc1ccc(-c2ccccc2)cc1	128*	13	-33
CC(C)(C)N1Sc2ccccc2NC1=S	9	9	-31
C[C@@H]1CN([C@H](C)CO)C(=O)Cc2cc(NC(=O)NC3CCCCC3)ccc2O[C@@H]1CN(C)Cc1ccc(Cl)c(Cl)c1	114*	27	13
NC(=O)CSc1nnc(-c2ccncc2)n1-c1cccc(C(F)(F)F)c1	26	-10	x
CS(=O)(=O)N(CC(=O)Nc1ccc(Oc2ccccc2)cc1)c1ccc(F)c(Cl)c1	29	-6	x
C=CCNC(=O)COc1ccc(Cl)cc1Cl	115*	-33	-56
COc1ccc(-c2coc3cc(O)ccc3c2=O)cc1	12	11	34
COc1cc(NC(=O)COc2cc(C)c(Cl)c(C)c2)ccc1NC(=O)c1ccco1	-17	8	x
Cc1ccnc(NS(=O)(=O)c2ccc(NC(=O)c3csc4c3CCCC4)cc2)n1	-3	-1	x
C[C@@H]1CCCCO[C@H](CN(C)CC2CCCCC2)[C@@H](C)CN([C@H](C)CO)C(=O)c2cc(NC(=O)Nc3ccc(C(F)(F)F)cc3)ccc2O1	112*	-12	37
COc1ccc2c(c1)CCC1C2CC[C@@]2(C)C1CC[C@@H]2O (stereo partly specified)	6	-21	5
Cc1sc2c(c1C)CN(C(C)(C)C)CN2C(=O)c1ccccc1	20	-2	-42
CC(CCC(=O)Nc1ccccc1)C(=O)O (stereo unspecified)	-13	2	x
COC(=O)CN1C=C(C(=O)OC)C(c2ccc(O)cc2)C(C(=O)OC)=C1	-11	0	35
C[C@@H]1CN([C@@H](C)CO)C(=O)c2cccc(NC(=O)CCCCCC(=O)Nc3ccccc3N)c2O[C@H]1CN(C)S(=O)(=O)c1ccc(Cl)cc1	95*	-9	x
C=C1C(=O)O[C@@H]2/C=C(/CO[C@@H]3O[C@H](CO)[C@@H](O)[C@H](O)[C@H]3O)CC/C=C(/C=O)C[C@H](O)[C@@H]12	6	-2	-9
FC(F)(F)c1nnc(Nc2cccnc2)s1	-22	7	-8
O=C(CSc1nnnn1-c1ccc(F)cc1F)Nc1ccc2c(c1)OCCO2	5	-84	x
C[C@@H]1CCCCO[C@@H](CN(C)Cc2ccccc2)[C@@H](C)CN([C@H](C)CO)C(=O)c2cc(NS(=O)(=O)c3ccc(F)cc3)ccc2O1	22	-16	x
CC(C)NC(=O)N(C)C[C@H]1Oc2c(NC(=O)NC3CCCCC3)cccc2C(=O)N([C@H](C)CO)C[C@H]1C	-7	2	69*
O=C(O)CC(C(=O)Nc1cc(C(F)(F)F)cc(C(F)(F)F)c1)C1=CCCCC1 (stereo unspecified)	16	0	-37
CC(C)NC(=O)N(C)C[C@@H]1Oc2c(NC(=O)NC3CCCCC3)cccc2C(=O)N([C@H](C)CO)C[C@H]1C	25	-4	-12
O=C(CN(C1CCCCC1)S(=O)(=O)c1ccc(Cl)cc1)Nc1ccccc1F	37	5	x
C/C=C(\CO)C(=O)O[C@H]1[C@H](O)[C@@H](C(=O)OC)O[C@@H]2C[C@H]3OC(n4cnc5c(N)ncnc54)[C@H](OC)[C@H]3O[C@]21O (stereo partly specified)	12	-10	-14
C[C@H](CO)N1C[C@H](C)[C@@H](CN(C)Cc2ccc(C(=O)Nc3ccccc3N)cc2)Oc2c(NC(=O)Nc3ccccc3)cccc2C1=O	127*	2	x
CCOc1ccc(N2C(=O)CC(SCc3nc4ccccc4[nH]3)C2=O)cc1 (stereo unspecified)	-9	6	x
Cc1c(/C=C2\SC(c3ccccc3)=NC2=O)c(=O)n(-c2ccccc2)n1C	11	4	-25
C[C@@H]1CN([C@H](C)CO)C(=O)Cc2cc(NC(=O)Nc3cccc4ccccc34)ccc2O[C@H]1CN(C)Cc1ccc(C(F)(F)F)cc1	105*	22	-24

From PubChem BioAssay
